The list is not random: actives were taken first. Their share in the collection is about 4.3%.
CHOP inh: blocks CHOP induction under ER stress; inhibition, % at 10 µM; actives 3.8% (n = 220,000); CHO-K1 CHOP-promoter luciferase, tunicamycin-induced, 15-18 h; AID 2732;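 active = compounds that reduced the stress-induced luciferase reporter signal by more than about 70% of percent inhibition, limit read from the data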;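 also: 0% = tunicamycin plus vehicle and 100% = wells without tunicamycin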
KKLEB tox: CF airway cell cytotoxicity counter-screen | KKLEB CF airway cells viability, ATPlite luminescence, overnight; hits give low values; cells stimulated with P. aeruginosa culture filtrate | activity change (cytotoxicity), % at 5 µM | actives 0.36% (n = 360,000) | AID 602141;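 active = corrected activity change at or below -50% at 5 µM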
HIF-2a block: inhibitors of HIF-2a. actives 0.72% (n = 360,000). inhibition, % at 18.8 µM. AID 624352. 786-0 RCC cells HIF-2a reporter, luciferase luminescence, overnight;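 active = inhibition of the luminescence signal of 40% or more relative to plate controls, in a single-dose primary screen at 18.75 µM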
Peg3 promoter: Peg3 promoter activity inhibition | HeLa PEG-Prom luciferase reporter, luminescence, overnight | inhibition, % at 20 µM | actives 1.7% (n = 360,000) | AID 588405;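 active = inhibition of at least 50% at 20 µM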
MITF TRPM1 inh: reduces MITF-dependent TRPM1 promoter luciferase signal; SK-MEL-5 TRPM1 promoter luciferase, 24 h; inhibition, % at 12.5 µM; actives 0.83% (n = 330,000); AID 488899;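 active = mean inhibition across replicates of 60% or more, whatever share of single replicates reaches that level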
CF NFkB inh: blocks PAF-induced NF-kB reporter in cystic fibrosis cells | KKLEB NF-kB-GFP reporter, GFP fluorescence overnight | inhibition, % at 5 µM | actives 0.86% (n = 360,000) | AID 588850;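 active = at least 50% inhibition at 5 µM, scaled per plate between neutral and stimulator controls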;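 also: PAF is a Pseudomonas aeruginosa culture filtrate used as stimulus; plate controls were PAF-stimulated DMSO wells for no effect and unstimulated DMSO wells for full effect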
An asterisk follows results filed as active; . = no result given.

SMILES | CHOP inh | KKLEB tox | HIF-2a block | Peg3 promoter | MITF TRPM1 inh | CF NFkB inh
O=C(NCC1CCCN(Cc2ccc3nonc3c2)C1)c1cccc(C(F)(F)F)c1 (configuration not stated) | 0.6 | -2.6 | 11.6 | 50.8* | 7.7 | -10.3
COc1ccc(Nc2c3ccccc3nc3ccccc23)cc1 | . | -7.0 | 33.4 | 77.6* | 49.1 | -73.2
C/C(=N\NC(=O)C1COc2ccccc2O1)c1ccc(C)o1 (configuration not stated) | 8.5 | -4.5 | -7.2 | 1.7 | 6.0 | 4.3
CCC(C)N1CC(O)=C(c2nc3ccccc3[nH]2)C1=N (configuration not stated) | -23.3 | 3.5 | -190.2 | -149.8 | -62.1 | -0.6
Cc1ccc(-c2nc(Nc3cccc(O)c3)c3ccccc3n2)cc1 | . | -13.7 | -34.6 | 10.1 | -10.5 | -15.1
Cn1c(NCc2ccco2)nc2c1c(=O)n(Cc1ccc(Cl)cc1Cl)c(=O)n2C | 88.3* | -4.8 | 19.4 | 27.0 | -0.6 | 5.2
CCOC(=O)c1sc(NC(=O)CSc2nnnn2-c2ccc(C)c(C)c2)nc1C | 93.2* | -8.9 | 17.4 | 18.4 | -7.4 | 13.0
O=C(N/N=C/c1ccc(O)cc1)Nc1cccc2nsnc12 | 55.0 | -37.8 | -71.6 | 31.9 | -53.0 | 69.3*
CCOc1cc(CNCCO)cc(Br)c1OCc1ccc(Cl)cc1 | 75.5* | -12.0 | -11.6 | 101.0* | 20.9 | 3.5
OC(c1ccc(CN2CCCCC2)cc1)c1ncc(-c2ccccc2F)[nH]1 (configuration not stated) | . | 5.1 | -5.6 | -24.6 | . | 7.1
CC(=O)Nc1ccc(S(=O)(=O)N2CCN(c3cc(C)ccc3C)CC2)cc1 | 75.1* | 14.7 | 2.2 | 2.9 | 0.6 | -7.8
COC(=O)c1cc(C(=O)c2ccc(Cl)cc2Cl)cn1C | 71.7* | -3.5 | -28.7 | -24.9 | -6.4 | -13.7
COc1cc(OC)cc(C(=O)NCC(=O)OC2CCCCC2=O)c1 (configuration not stated) | . | 9.8 | 7.7 | 8.8 | -0.8 | 7.9
c1ccc([C@H]2CNCCN2CCc2cccc3ccccc23)cc1 | . | -13.6 | 1.4 | 86.2* | 3.0 | 31.8
CCOC(=O)Nc1ccc(Oc2ccccc2)cc1 | 73.5* | 4.5 | 8.4 | 3.6 | -86.0 | 11.8
Cc1ccccc1OCc1nc2ccccc2c(=O)n1N | 25.6 | -1.1 | -138.8 | -187.4 | -29.7 | -0.6
COc1ccccc1-c1cccc(-c2nc(C(=O)Nc3nccs3)cc3c2[C@@H](CCO)N(C(=O)CC2CC2)C3)c1 | . | . | -6.1 | . | . | .
COc1ccc(CN2CCN(c3ccc(F)cc3)CC2)c(OC)c1OC | 44.4 | 4.8 | 22.6 | 18.0 | -3.9 | -2.4
COc1ccc2nc(NC(=O)CSc3nnnn3C3CCCCC3)sc2c1 | 0.9 | 11.6 | -35.4 | -19.1 | 7.4 | 10.3
COc1ccc(-c2nc3c4ccccc4ccn3c2Cc2ccccc2)cc1OC | . | -1.9 | -251.3 | -167.2 | . | -67.4
O=C(N/N=C\c1ccc(F)cc1)c1cc(OCC(F)(F)F)ccc1OCC(F)(F)F | 42.1 | 3.5 | 15.3 | 2.7 | 1.0 | -11.4
CC(C)CC(C(=O)NCC1CCCO1)N(C(=O)Cn1nnc(-c2ccc(F)cc2)n1)c1cccc(C(F)(F)F)c1 (configuration not stated) | 62.0 | -0.5 | 12.6 | 15.7 | 25.0 | -3.2
Cc1cccn2c(=O)c3cc(C(=O)NC4CCCC4)c(=N)n(CCc4ccccc4)c3nc12 | . | -12.4 | -6.0 | 69.2* | -7.1 | -58.3
CS(=O)(=O)c1ccc(Sc2nc3ccccc3[nH]2)c([N+](=O)[O-])c1 | 13.8 | 4.8 | 23.8 | -4.3 | 7.0 | 10.8
CCOC(=O)c1sc(NC(=O)CSc2nnc(C(C)C)n2CC)nc1C | 19.9 | -8.7 | 5.0 | 52.0* | 1.7 | -4.3
SMILES | CHOP inh | KKLEB tox | HIF-2a block | Peg3 promoter | MITF TRPM1 inh | CF NFkB inh
O=C(/C=C/c1cccnc1)c1ccc([N+](=O)[O-])cc1 | . | -14.5 | -10.8 | 47.8 | 12.4 | -4.5
Cc1ccc(S(=O)(=O)NC(=O)C2(C)CCN2C(=O)Cc2ccc(Cl)cc2Cl)nc1 (configuration not stated) | . | -11.3 | 8.0 | 8.1 | . | -9.4
COc1cccc(NC(=O)CSc2nc3ccccc3nc2N2CCOCC2)c1 | . | 9.1 | -79.8 | 7.2 | . | 0.0
Cc1ccccc1NC(=O)CN1CCN(C(=O)c2ccco2)CC1 | . | -2.2 | -2.6 | 53.2* | -0.1 | -13.6
N#C/C(=C\c1ccc(F)c(Br)c1)C(=O)NC1CC1 | . | 15.8 | 26.9 | 6.4 | -1.1 | 20.0
Nc1ncnc2c1ncn2[C@@H]1O[C@H](C(=O)N(CCC2=CCCCC2)CC2CC2)[C@@H](O)[C@H]1O | . | -3.5 | 17.9 | 15.3 | . | -9.6
Cc1ccc(-c2cc3nc(-c4ccccc4)cc(N)n3n2)cc1 | 77.7* | -1.0 | -244.9 | -119.5 | -61.4 | -22.2
CN1/C(=C\C(=O)COc2ccc3c(c2)OCO3)C(C)(C)c2ccccc21 | 85.4* | 0.6 | 8.2 | -1.2 | -3.5 | -0.6
O=C1C2C3C=CC(C3=C3CCCCC3)C2C(=O)N1Cc1ccccc1 (configuration not stated) | 86.2* | 5.4 | 10.5 | 13.2 | -8.6 | 8.4
Cc1cc(C)cc(OCC(O)CN2CCC(CN3C(=O)c4cccc5cccc(c45)C3=O)CC2)c1 (configuration not stated) | . | -8.7 | 8.5 | 75.2* | 71.5* | -11.7
COc1ccc(N(C)S(=O)(=O)c2cccc(C(=O)OCC(=O)c3c(N)n(C)c(=O)n(C)c3=O)c2)cc1 | . | 14.0 | 15.5 | 54.7* | -0.6 | -19.2
O=C1CC(N2CCC(c3nc4ccccc4o3)CC2)C(=O)N1c1ccc(Cl)c(C(F)(F)F)c1 (configuration not stated) | 86.3* | 1.4 | 9.1 | 19.8 | 3.0 | -5.5
CC(C)=NNc1nc(-c2ccc([N+](=O)[O-])cc2)cs1 | -4.2 | 5.7 | -194.8 | -141.9 | -35.5 | -45.8
Cc1ccc(Nc2nnc(SCC(=O)NCC3CCCO3)s2)cc1C (configuration not stated) | . | -9.7 | -173.7 | -148.8 | -34.0 | 3.8
O=C(Cc1ccccc1F)Nc1ccc(S(=O)(=O)N2CCCC2)cc1 | . | -14.1 | -40.7 | -18.7 | -6.0 | -10.9
Cc1ccc(-c2cc(C(=O)O)c3cc(Br)ccc3n2)o1 | 16.5 | -9.4 | 20.5 | 14.3 | -11.5 | 8.1
CC1Cc2ccccc2N1C(=O)CNc1ccccc1N1CCCCC1 (configuration not stated) | 73.8* | -0.5 | 14.9 | 9.9 | 6.7 | -5.4
NC(=O)c1c(NC(=O)c2ccc([N+](=O)[O-])o2)sc2c1CCCC2 | . | -64.0* | 7.2 | 99.4* | 62.3* | 107.4*

Screening results (PubChem BioAssay)
